Experimental data published in PubChem BioAssay AID662 (National Center for Advancing Translational Sciences (NCATS), 2007).
In all, about 71,000 compounds went through this assay and about 1,800 (2.5%) were called active. Another 26% or so got no clear call; they are omitted. Calls come from the whole dose curve; as a rule, active = well fitted activation curve with a large enough effect in the signal ratio, with a control signal flat (not every such curve was filed as active); inconclusive = small, poorly fitted or top-dose-only effect, or effect the other way, or a change in a side signal; inactive = flat fitted curve, though single readings scatter; the % refers to the signal ratio. For the sample, actives were picked, then their nearest neighbours and some compounds at random.

Experiment: Cell signaling CRE-BLA (Fsk stim); for activity change, negative = inhibition: % of control where 0% means no effect
Conditions: CHO CRE-bla reporter (cAMP response element driving beta-lactamase), forskolin EC10, beta-lactamase ratio; series mostly up to 38.2 µM; activity change, negative = inhibition: at the top concentration
Excerpt: NIH Molecular Libraries Screening Centers Network [MLSCN]
NIH Chemical Genomics Center [NCGC]
Assay Provider: Marshall W. Nirenberg, U.S. National heart lung & blood institute
Memories persist for different lengths of time, from seconds or minutes to a lifetime. There are two kinds of memory: short-term memory (STM) and long-term memory (LTM). STM lasts for minutes to hours, which maybe mediated by modifications of molecules involved in synaptic functions. LTM lasts for days or longer, and may be due to the formation of new synapses or restructuring of existing synapses. LTM, but not STM, requires gene transcription and synthesis of proteins. CREB (cyclic-AMP Responsive Element Binding Protein) is one of the candidates plays an important role for enhancement of some types of LTM. CREB, a family of transcription factors, regulates the transcription of genes containing cAMP Responsive Elements (CRE). CRE is a nucleotide sequence often found in the promoter regions of genes that are binding sites for CREB.
Using a beta-lactamase reporter-gene under control of cAMP responsive element, a cell-based assay [CellSensor(TM) CRE-bla CHO developed by Invitrogen Corp.] was used to measure forskolin-induced signaling. Library compounds were measured for their ability to modulate positively or negatively the action of EC10 NKH 477, a water soluble forskolin, on reporter gene activity. Compounds were screened in a titration series in 1536-well format. Positive and negative modulators were identified based on the AC50 values derived from the screening data.
NCGC Assay Protocol Summary
2000 cells/5uL in Opti-MEM medium containing 0.5% dialyzed FBS, 0.1 mM NEAA, 1 mM sodium pyruvate and 10 mM HEPES was dispensed into 1536-well plates and cells were cultured at 37 degrees Celsius overnight. […] And then the plates were incubated at 37 degrees Celsius for 3 hours. 1 uL of CCF4-dye mixture was added to each well. After incubated at room temperature for 2 hours the plates were measured on an EnVision plate reader at Excitation 405nm, Emission1=460nm and Emission 2=530nm. The %Activity was determined from the ratio of 460nm/530nm.
Keywords: NIH Roadmap, MLSCN, MLSMR, qHTS, NCGC, CRE, beta-lactamase reporter-gene assay.
Potency is the fitted concentration of half-maximal effect.

Row | Structure (SMILES) | activity change, negative = inhibition | Potency
1 | ClC(Cl)(Cl)c1ccccc1 |  | inactive
2 | C[C@@]1([C@@H](NP(=O)(c2ccccc2)c2ccccc2)c2ccccc2)C[C@H]1CCO | -6.41% (inactive) | 
3 | Cc1cc(-c2ccc(N)c(C)c2)ccc1N | 2.87% (inactive) | 
4 | N[C@H](Cc1o[nH]c(=O)c1Cl)C(=O)O | -13.5% (inactive) | 
5 | COc1ccc(S(=O)(=O)NCc2ccc(C(=O)N3CCC4(CC3)OCCO4)cc2)cc1 | -18% (inactive) | 
6 | ClC(Cl)=C(Cl)C(Cl)=C(Cl)Cl | -6.71% (inactive) | 
7 | O=C(c1cc(S(=O)(=O)N2CCOCC2)ccc1F)N1CCC2(CC1)OCCO2 | -0.495% (inactive) | 
8 | CCCCCCN=C(CC)c1c(O)n(CCCC)c(=O)[nH]c1=O |  | 10 µM (active)
9 | O=C(c1cc2nc(-c3ccccc3)cc(-c3ccccc3)n2n1)N1CCC2(CC1)OCCO2 |  | 2.51 µM (active)
10 | CCC(=NCCCO)c1c(O)n(-c2ccc(OC)cc2)c(=O)[nH]c1=O | 6.61% (inactive) | 
